Compound activity (PubChem BioAssay)
Shown are actives, neighbours in structure and some others; about 1.7% of the full set was active somewhere.
NOD2-RIPK2 inh = blocks binding of human NOD2 to RIPK2 | AID 624267 | inhibition, % at 4.98 µM | 0.38% of 360,000 active | CHO BLA complementation NOD2-RIPK2, CCF4 ratio | O43353; in the data active = inhibition above about 21%
Myeloid diff MLP = myeloid differentiation induction | ER-HoxA9 myeloid progenitors, lysozyme-GFP differentiation, flow cytometry | calls only at 10 µM | 1% of 360,000 active;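 active = normalized GFP-positive differentiation at or above the plate's own cutoff, the solvent-only control mean plus 3 SD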;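 also: cells exposed to compound for four days before flow analysis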
TLR9-MyD88 block = TLR9-MyD88 interaction inhibition; CHO BLA complementation TLR9-MyD88, CCF4 FRET ratio; inhibition, % at 4.98 µM; 0.21% of 340,000 active;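 active = inhibition above the mean over all tested compounds plus 3 SD, cut at about 21% in these data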
ABCB6 inh 2 = inhibitors of human ABC transporter ABCB6; Q9NP58; K562-ABCB6 porphyrin accumulation, flow cytometry, 1 h; stronger effect = lower value; fluorescence ratio to DMSO, % at 10 µM; 0.19% of 360,000 active; AID 602162;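 active = fluorescence ratio to DMSO below 75%, the collection mean minus 3 SD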;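 also: signal is porphyrin accumulated inside mitochondria; lower ratio means ABCB6 inhibition with less porphyrin fluorescence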
TLR4-MyD88 BLA = blocks binding of human TLR4 to MyD88; inhibition, % at 8.4 µM; O00206+Q99836; 0.18% of 200,000 active; AID 861; HeLa CL3-4 TLR4/MyD88 BLA complementation, FRET ratio; in the data active = inhibition above about 25%
Hits are given with their value; n = inactive; u = inconclusive; x = not tested or not shown; + = active, no number; ! = not active in a repeat.

SMILES | NOD2-RIPK2 inh | Myeloid diff MLP | TLR9-MyD88 block | ABCB6 inh 2 | TLR4-MyD88 BLA
O=S(=O)(NC1CCCCC1Oc1ccccc1)c1ccccc1 (centres undefined) | n | n | n | n | n
O=C(Cn1nc(Br)nc1Br)c1ccccc1 | n | n | n | n | x
O=C(Nc1cc(Cl)ccc1-n1cncn1)c1ccc([N+](=O)[O-])s1 | n | + | n | n | x
CCN(CC)S(=O)(=O)c1ccc(C(=O)NC(=S)N(CCC#N)Cc2cccnc2)cc1 | n | n | n | n | n
CCCN1C(=O)S/C(=C\c2ccc(N3CCOCC3)cc2C)C1=O | x | x | x | x | n
CCc1nc2nc(C)c(NS(=O)(=O)c3ccc(Cl)cc3)c(=O)n2[nH]1 | n | n | n | n | x
S=c1[nH]nc(COc2ccccc2)n1/N=C/c1ccc(Cl)cc1 | n | n | n | n | x
CC(=O)Nc1ccc2c(c1)Cc1c(F)cccc1-2 | n | n | n | n | x
N#C/C(=C/c1ccc(N2CCCCCC2)o1)c1ccc(F)cc1 | 39.1 | n | 23.7 | n | n
Nc1ccn([C@@H]2O[C@H](CNCc3cccc4c3sc3ccccc34)[C@@H](O)[C@H]2O)c(=O)n1 | n | n | n | n | x
Cc1ccc(O)c([C@H](CCN(C(C)C)C(C)C)c2ccccc2)c1 | n | +! | n | n | x
Cn1c(=O)c(C(=O)COC(=O)c2cc(-c3ccco3)nc3ccccc23)c(N)n(Cc2ccccc2)c1=O | x | x | x | x | n
CCOc1ccc2nc(SCC(=O)N3c4ccccc4Sc4ccccc43)c(C#N)cc2c1 | n | + | n | n | n
Cc1ccc(NS(=O)(=O)c2cc(-c3n[nH]c(=O)c4ccccc34)ccc2C)cc1 | n | + | n | n | n
Cn1c(=O)c2c(nc(CN3CCc4ccccc4C3)n2Cc2cccc(Cl)c2)n(C)c1=O | n | + | n | n | n
CCN(CC)c1ccc(C(=O)NNC(=O)CCl)cc1 | n | n | n | n | n
CC(=O)Oc1cc2c(C(=O)NCc3ccncc3)c(C)oc2c2ccccc12 | n | + | n | n | x
CCOc1ccccc1CNn1nnnc1N | n | + | n | n | n
O=C(/C=C/c1ccccc1O)c1ccccc1 | n | n | n | n | x
CC1(O)N(CCC(=O)Nc2cccc(F)c2)C(=O)OC12CCCCC2 (centres undefined) | n | n | n | n | n
CN1CCC(N(C)C(=O)c2cc(-c3ccccc3Cl)nc3ccccc23)CC1 | n | + | n | n | x
NNC(=O)c1ccc(COc2cccc3cccnc23)cc1 | n | + | n | n | n
COC(=O)[C@H](Cc1ccccc1)NC(=O)[C@@H](N)CC(=O)OCc1ccccc1 | n | + | n | n | x
CC/C(O)=C1\C(=O)CC(c2ccccc2)CC1=NCCc1c(C)[nH]c2ccc(C)cc12 (centres undefined) | n | + | n | n | n
CCN(CC)c1ccc(/C=C2\CCC(/C=C(/C#N)C(=O)Nc3ccccc3F)=C2N2CCOCC2)cc1 | n | n | n | n | x
SMILES | NOD2-RIPK2 inh | Myeloid diff MLP | TLR9-MyD88 block | ABCB6 inh 2 | TLR4-MyD88 BLA
O=C1N[C@H]2CC=C[C@H]2Nc2ccccc21 | n | + | n | n | x
CCc1ccc2nc(SCC(=O)Nc3ccccc3N3CCOCC3)c(C#N)cc2c1 | n | + | n | n | x
CC(=O)Nc1cc(-c2ccc(C(=O)NC3CC3)cc2)cn2c(-c3ccc(F)c(Cl)c3)cnc12 | n | n | x | n | x
Cc1ccsc1C(=O)OCC(=O)N(C)c1c(N)n(Cc2ccccc2)c(=O)[nH]c1=O | n | n | n | n | x
Cc1ccc(O)c(NC(=O)c2ccc3c(c2)C(=O)N(Cc2cccnc2)C3=O)c1 | n | + | n | n | x
O=C(CC1CCCC1)N1CCN(S(=O)(=O)c2ccccc2)CC1 | n | + | n | n | x
Cc1ccc2nc(SCC(=O)Nc3ccccc3N3CCOCC3)c(C#N)cc2c1 | n | u | n | n | n
CCN(CC)C(=O)c1sc2nc(-c3cccs3)cc(-c3cccs3)c2c1N | n | + | n | n | x
CN(C)c1ccc(N=Cc2ccco2)cc1 | n | + | n | n | n
C/C(=N\Nc1ccc(C(=O)O)cc1)c1ccc(-n2ccnc2)cc1 | n | n | n | n | n
CCS(=O)(=O)N1N=C(c2ccc(NS(C)(=O)=O)cc2)CC1c1ccccc1 (centres undefined) | n | + | n | n | n
COCCCn1c(=N)c(C(N)=S)cc2c(=O)n3cccc(C)c3nc21 | n | n | n | n | x
CCN1C(=O)/C(=C/c2cccs2)SC1=Nc1ccc(OC)cc1 | n | n | n | n | n
COc1ccc2[nH]cc(/C=C/c3cc[n+](C)cc3)c2c1 | n | + | n | n | x
CCCC(=O)NC(c1ccco1)c1cc([N+](=O)[O-])c2cccnc2c1O (centres undefined) | n | + | n | n | n
O=C(c1ccccc1)N1CCN(C(=O)c2cccnc2)CC1 | n | + | n | n | x
CC(=O)c1ccc(NC(=O)CCc2nnc3ccc(N4CCC5(CC4)OCCO5)nn23)cc1 | n | n | n | n | x
O=C(Cc1cccc2ccccc12)NCCOc1ccccc1F | n | n | n | n | n
COCCN(C(=O)CSc1nc2ccc(C)cc2[nH]1)c1c(N)n(Cc2ccccc2)c(=O)[nH]c1=O | n | + | n | n | n
CC(C)NC(=O)c1ccc2sc([C@H]3C[C@H](O)[C@@H](CO)O3)nc2c1 | n | n | x | n | x
CCC(=O)N1CCCc2cc(S(=O)(=O)N3CCN(c4ccccc4F)CC3)ccc21 | n | + | n | n | n
N#CCc1ccc(C(=O)c2ccccc2F)s1 | n | + | n | n | n
N#C/C(=C\C1=C(N2CCOCC2)C(=C\c2ccc(Cl)cc2)/CC1)C(=O)Nc1ccccc1F | n | + | n | n | n
CC(C)N1CSC(=S)N(Cc2ccccc2)C1 | n | n | n | n | n
Cc1ccc(S(=O)(=O)N2CCN(C(=O)CCC(=O)Nc3ccc(F)cc3F)CC2)cc1 | n | n | n | n | x
SMILES | NOD2-RIPK2 inh | Myeloid diff MLP | TLR9-MyD88 block | ABCB6 inh 2 | TLR4-MyD88 BLA
COC(=O)CCc1c(COC(C)=O)[nH]c(C(=O)OCc2ccccc2)c1C | n | n | n | n | x
Cc1ccc(Nc2nc(Cl)c(C=O)s2)cc1Cl | n | + | n | n | n
CCOc1ccc(OC(=O)C(CCS(C)(=O)=O)N2C(=O)c3ccccc3C2=O)cc1 (centres undefined) | n | + | n | n | n
CC(C)C(NC(=O)CCNC(=O)c1ccc(C(C)(C)C)cc1)c1nc2ccccc2[nH]1 (centres undefined) | n | n | n | n | x
CCOC(=O)Cn1c(=O)c(-c2cc(Br)ccc2N)nc2ccccc21 | n | + | n | n | x
CC1=C(C(=O)OCC(C)C)C(c2ccc(F)cc2)NC(=O)N1 (centres undefined) | n | n | n | n | n
Cn1c(=O)c(NCCO)c2c3c(cccc31)C(=O)c1ccccc1-2 | n | n | n | n | n
